# PubChem BioAssay (EPA / NIEHS)
# Results filed as inconclusive are left out. Active and inactive are the calls of the source. Rule for the calls, unless noted: active = hit-call score of the fitted dose curve at least 0.9, where 1 is the maximum; inactive = score below 0.9.
# Assays:
# [1] = read-out: Interleukin-8 (IL8), CXCL8 (gene 3576); test: BSK_3C_IL8: BioMAP Diversity Plus: 3C Assay for Interleukin-8 (IL8) Biomarker Activity (AID 2283020); conditions: primary human endothelial cells (HUVEC); actives raise or lower the signal
# Method in brief: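 IL-8 was measured by ELISA in HUVEC cultures 24 h after chemical dosing, with gain or loss of signal fitted relative to DMSO. Parallel SRB total-protein staining tracked overt cytotoxicity.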
# [2] = read-out: Monokine induced gamma interferon (MIG), CXCL9 (gene 4283); test: BSK_3C_MIG: BioMAP Diversity Plus: 3C Assay for Monokine induced gamma interferon (MIG) Biomarker Activity (AID 2283021); conditions: primary human endothelial cells (HUVEC); actives raise or lower the signal
# Method in brief: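 ELISA measurement of MIG in human umbilical vein endothelial cells 24 h after treatment. Cytotoxicity tracked by SRB staining in parallel cultures; gain or loss of signal fitted relative to DMSO.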
# [3] = target: human Vitamin D Receptor (VDR), VDR (gene 7421) (UniProt P11473); test: ATG_VDR_TRANS: Attagene TRANS-FACTORIAL HepG2 Assay for human Vitamin D Receptor (VDR) (AID 2283022; active = hit-call score of the fitted dose curve at least 0.9, where 1 is the maximum)
# Method in brief: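 Transactivation by an exogenous VDR-Gal4 chimera in transiently transfected HepG2 cells was measured as reporter transcript level 24 hours after chemical treatment. RT-PCR products were analysed by capillary electrophoresis and fitted in the positive direction relative to DMSO.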
# [4] = BSK_3C_SRB: Viability Assessment in the BioMAP Diversity Plus: 3C Assay (AID 2283023); conditions: primary human endothelial cells (HUVEC);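 note: fitted both ways against DMSO so a hit may be signal rise or drop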
# Method in brief: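 Cytotoxicity readout in parallel HUVEC 3C cultures: after 24 h compound exposure, cells fixed with 10% TCA, stained with 0.1% SRB and read at 560 nm. Gain or loss relative to DMSO fitted.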
# [5] = read-out: Matrix Metallopeptidase 1 (MMP1), MMP1 (gene 4312); test: BSK_BE3C_MMP1: BioMAP Diversity Plus: BE3C Assay for Matrix Metallopeptidase 1 (MMP1) Biomarker Activity (AID 2283024); conditions: primary human bronchial epithelial cells; actives raise or lower the signal
# Method in brief: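 ELISA measurement of MMP-1 after 24 h compound exposure of primary human bronchial epithelial cells. Changes in either direction fitted relative to DMSO; parallel SRB staining checked overt cytotoxicity.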
# [6] = BSK_3C_Vis: BioMAP Diversity Plus: 3C Assay for Morphology Visualization (AID 2283025); conditions: primary human endothelial cells (HUVEC);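 note: fitted both ways so gain or loss versus DMSO counts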
# Method in brief: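 Light-microscopy visualization of HUVEC cultures at 24 h post-treatment, with DMSO as baseline for bidirectional fitting.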
# [7] = read-out: Pselectin, SELP (gene 6403); test: BSK_4H_Pselectin: BioMAP Diversity Plus: 4H Assay for Pselectin Biomarker Activity (AID 2283026); conditions: primary human endothelial cells (HUVEC); actives raise or lower the signal
# Method in brief: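 ELISA of surface P-selectin on HUVEC, 24 h after dosing, with parallel SRB staining (0.1% after 10% TCA fixation, 560 nm) for overt cytotoxicity. Activity fitted in both directions relative to DMSO.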
# [8] = BSK_4H_SRB: Viability Assessment in the BioMAP Diversity Plus: 4H Assay (AID 2283027); conditions: primary human endothelial cells (HUVEC);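 note: cells exposed to compound for 24 h before staining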
# Method in brief: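 Cytotoxicity readout: sulforhodamine B (0.1%) staining of total protein after 10% TCA fixation, measured at 560 nm in human umbilical vein endothelium at 24 h. DMSO set the baseline; fitting was bidirectional.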
# [9] = BSK_BE3C_SRB: Viability Assessment in the BioMAP Diversity Plus: BE3C Assay (AID 2283028); conditions: primary human bronchial epithelial cells
# Method in brief: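 Cytotoxicity read-out: SRB (0.1%) staining of TCA-fixed (10%) human lung bronchial epithelial cells, absorbance 560 nm, 24 h post-dosing. Curves fitted both directions relative to DMSO.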
# [10] = read-out: Thrombomodulin, THBD (gene 7056); test: BSK_3C_Thrombomodulin: BioMAP Diversity Plus: 3C Assay for Thrombomodulin Biomarker Activity (AID 2283029); conditions: primary human endothelial cells (HUVEC); actives raise or lower the signal
# Method in brief: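 ELISA measurement of thrombomodulin on HUVEC surface 24 h after chemical dosing; activity fitted in both directions relative to DMSO vehicle.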
# [11] = read-out: Urokinase-type plasminogen activator receptor (uPAR), PLAUR (gene 5329); test: BSK_4H_uPAR: BioMAP Diversity Plus: 4H Assay for Urokinase-type plasminogen activator receptor (uPAR) Biomarker Activity (AID 2283030); conditions: primary human endothelial cells (HUVEC); actives raise or lower the signal
# Method in brief: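 uPAR level read by ELISA on HUVEC cultures (BioMAP 4H) 24 h post-dosing, analyzed for gain or loss relative to DMSO. Parallel SRB staining assessed overt cytotoxicity.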
# [12] = read-out: Vascular endothelial growth factor receptor 2 (Homo sapiens) (UniProt P35968); test: BSK_4H_VEGFRII: BioMAP Diversity Plus: 4H Assay for Vascular endothelial growth factor receptor 2 (VEGFR2) Biomarker Activity (AID 2283031); conditions: primary human endothelial cells (HUVEC); actives raise or lower the signal
# Method in brief: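 Measured by ELISA after 24 h of compound treatment: VEGFR2 on primary human umbilical vein endothelial cells, fitted in both directions relative to DMSO. Parallel cultures received SRB staining (560 nm) for overt cytotoxicity.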
# [13] = read-out: Human Leukocyte Antigen - DR isotype (HLADR), HLA-DRA (gene 3122); test: BSK_BE3C_HLADR: BioMAP Diversity Plus: BE3C Assay for Human Leukocyte Antigen - DR isotype (HLADR) Biomarker Activity (AID 2283032); conditions: primary human bronchial epithelial cells; actives raise or lower the signal
# Method in brief: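 Cell-surface HLA-DR ELISA readout at 24 h after dosing in the BE3C primary human lung bronchial epithelial system; gain or loss of signal against DMSO, with parallel sulforhodamine B staining of total protein for overt cytotoxicity.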
# [14] = read-out: Vascular cell adhesion molecule 1 (VCAM1), VCAM1 (gene 7412); test: BSK_4H_VCAM1: BioMAP Diversity Plus: 4H Assay for Vascular cell adhesion molecule 1 (VCAM1) Biomarker Activity (AID 2283033); conditions: primary human endothelial cells (HUVEC); actives raise or lower the signal;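 note: cell-surface VCAM-1 protein measured by ELISA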
# Method in brief: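 VCAM-1 ELISA read 24 h after chemical dosing of HUVEC in the BioMAP 4H system, with gain or loss of signal fitted relative to DMSO. Parallel SRB staining (560 nm) checked overt cytotoxicity.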
# [15] = read-out: Interferon-gamma inducible Protein 10 (IP10), CXCL10 (gene 3627); test: BSK_BE3C_IP10: BioMAP Diversity Plus: BE3C Assay for Interferon-gamma inducible Protein 10 (IP10) Biomarker Activity (AID 2283034); conditions: primary human bronchial epithelial cells; actives raise or lower the signal
# Method in brief: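 IP-10 quantified by ELISA in human primary bronchial epithelial cell cultures at 24 hours post-dosing. Gain or loss of signal fitted relative to DMSO; parallel SRB staining assessed overt cytotoxicity.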
# [16] = read-out: Monokine induced gamma interferon (MIG), CXCL9 (gene 4283); test: BSK_BE3C_MIG: BioMAP Diversity Plus: BE3C Assay for Monokine induced gamma interferon (MIG) Biomarker Activity (AID 2283035); conditions: primary human bronchial epithelial cells; actives raise or lower the signal;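 note: MIG protein measured by ELISA in BE3C cultures after 24 h of dosing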
# Method in brief: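 hu bronchial epithelial 1° cells, 24 h cpd; MIG by ELISA; bidirectional fit, DMSO = baseline.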
# [17] = read-out: Transforming growth factor beta 1 (TGFb1), TGFB1 (gene 7040); test: BSK_BE3C_TGFb1: BioMAP Diversity Plus: BE3C Assay for Transforming growth factor beta 1 (TGFb1) Biomarker Activity (AID 2283036;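 note: TGF-b1 protein level measured by ELISA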); conditions: primary human bronchial epithelial cells; actives raise or lower the signal
# Method in brief: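 ELISA readout of TGF-b1 from human lung bronchial epithelial primary cells, taken 24 h post-treatment. Gain or loss of signal fitted relative to DMSO baseline, with parallel SRB staining for overt cytotoxicity.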
# [18] = read-out: Plasminogen activator inhibitor-1 (PAI1), SERPINE1 (gene 5054); test: BSK_BE3C_PAI1: BioMAP Diversity Plus: BE3C Assay for Plasminogen activator inhibitor-1 (PAI1) Biomarker Activity (AID 2283037); conditions: primary human bronchial epithelial cells; actives raise or lower the signal
# Method in brief: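 PAI-1 was measured by ELISA in human primary bronchial epithelial cultures 24 h after chemical dosing, with cytotoxicity checked by SRB total-protein staining in parallel cultures. Activity was fitted in both directions relative to DMSO.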
# [19] = read-out: urokinase plasminogen activator (uPA), PLAU (gene 5328); test: BSK_BE3C_uPA: BioMAP Diversity Plus: BE3C Assay for urokinase plasminogen activator (uPA) Biomarker Activity (AID 2283038); conditions: primary human bronchial epithelial cells; actives raise or lower the signal;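 note: uPA protein level quantified by ELISA in cell cultures; uPA read one day after compound addition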
# Method in brief: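 ELISA for uPA on human primary bronchial epithelial cultures 24 h post-treatment, gain or loss against DMSO. Parallel SRB staining (0.1% after 10% TCA fixation, 560 nm) assessed overt cytotoxicity.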
# [20] = read-out: Urokinase-type plasminogen activator receptor (uPAR), PLAUR (gene 5329); test: BSK_BE3C_uPAR: BioMAP Diversity Plus: BE3C Assay for Urokinase-type plasminogen activator receptor (uPAR) Biomarker Activity (AID 2283039); conditions: primary human bronchial epithelial cells; actives raise or lower the signal;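 for outcome: cells exposed to compound for one day before measurement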
# Method in brief: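 uPAR levels were measured by ELISA after 24 h compound treatment of primary human bronchial epithelial cells, fitted in both directions relative to DMSO. Parallel SRB staining served as the cytotoxicity read-out.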
# Sequence of human Vitamin D Receptor (VDR), VDR (gene 7421) (P11473 whole entry, looked up, the tested form may be a part): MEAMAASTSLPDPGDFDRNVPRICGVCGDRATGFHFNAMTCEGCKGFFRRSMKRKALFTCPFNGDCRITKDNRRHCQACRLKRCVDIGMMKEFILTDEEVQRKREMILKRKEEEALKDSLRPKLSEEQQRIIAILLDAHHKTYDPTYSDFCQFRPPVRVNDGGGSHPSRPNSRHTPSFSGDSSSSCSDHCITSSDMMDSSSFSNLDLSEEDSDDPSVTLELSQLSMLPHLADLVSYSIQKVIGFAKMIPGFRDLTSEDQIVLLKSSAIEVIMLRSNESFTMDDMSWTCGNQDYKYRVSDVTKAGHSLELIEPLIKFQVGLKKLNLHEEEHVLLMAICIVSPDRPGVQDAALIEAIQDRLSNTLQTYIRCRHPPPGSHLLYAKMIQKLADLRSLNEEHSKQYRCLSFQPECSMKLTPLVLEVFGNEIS
compound,measurement,setting,value
O=C(Nc1ccccc1)Nc1cnns1,outcome,[1],inactive
same,outcome,[2],inactive
same,outcome,[3],inactive
same,outcome,[4],inactive
same,outcome,[5],inactive
same,outcome,[6],inactive
same,outcome,[7],inactive
same,outcome,[8],inactive
same,outcome,[9],inactive
same,outcome,[10],inactive
same,outcome,[11],inactive
same,outcome,[12],inactive
same,outcome,[13],inactive
same,outcome,[14],inactive
same,outcome,[15],inactive
same,outcome,[16],inactive
same,outcome,[17],inactive
same,outcome,[18],inactive
same,outcome,[19],inactive
same,outcome,[20],inactive
CCS(=O)(=O)c1cccnc1S(=O)(=O)NC(=O)Nc1nc(OC)cc(OC)n1,outcome,[1],inactive
same,outcome,[2],inactive
same,outcome,[3],inactive
same,outcome,[4],inactive
same,outcome,[5],inactive
same,outcome,[6],inactive
same,outcome,[7],inactive
same,outcome,[8],inactive
same,outcome,[9],inactive
same,outcome,[10],inactive
same,outcome,[11],inactive
same,outcome,[12],inactive
same,outcome,[13],inactive
same,outcome,[14],inactive
same,outcome,[15],inactive
same,outcome,[16],inactive
same,outcome,[17],inactive
same,outcome,[18],inactive
same,outcome,[19],inactive
same,outcome,[20],inactive
COC(=O)c1ccccc1S(=O)(=O)NC(=O)Nc1nc(C)nc(OC)n1,outcome,[1],inactive
same,outcome,[2],inactive
same,outcome,[3],inactive
same,outcome,[4],inactive
same,outcome,[5],inactive
same,outcome,[6],inactive
same,outcome,[7],inactive
same,outcome,[8],inactive
same,outcome,[9],inactive
same,outcome,[10],inactive
same,outcome,[11],inactive
same,outcome,[12],inactive
same,outcome,[13],inactive
same,outcome,[14],inactive
same,outcome,[15],inactive
same,outcome,[16],inactive
same,outcome,[17],inactive
same,outcome,[18],inactive
same,outcome,[19],inactive
same,AC50,[20],173 nM (active)
O=C(O)CCCOc1ccc(Cl)cc1Cl,outcome,[1],inactive
same,outcome,[2],inactive
same,outcome,[3],inactive
same,outcome,[4],inactive
same,outcome,[5],inactive
same,outcome,[6],inactive
same,outcome,[7],inactive
same,outcome,[8],inactive
same,outcome,[9],inactive
same,outcome,[10],inactive
same,outcome,[11],inactive
same,outcome,[12],inactive
same,outcome,[13],inactive
same,outcome,[14],inactive
same,outcome,[15],inactive
same,outcome,[16],inactive
same,outcome,[17],inactive
same,outcome,[18],inactive
same,outcome,[19],inactive
same,outcome,[20],inactive
O=[N+]([O-])/N=C1\NCCN1Cc1ccc(Cl)nc1,outcome,[1],inactive
same,outcome,[2],inactive
same,outcome,[3],inactive
same,outcome,[4],inactive
same,outcome,[5],inactive
same,outcome,[6],inactive
same,outcome,[7],inactive
same,outcome,[8],inactive
same,outcome,[9],inactive
same,outcome,[10],inactive
same,outcome,[11],inactive
same,outcome,[12],inactive
same,outcome,[13],inactive
same,outcome,[14],inactive
same,outcome,[15],inactive
same,outcome,[16],inactive
same,outcome,[17],inactive
same,outcome,[18],inactive
same,outcome,[19],inactive
same,outcome,[20],inactive
